# Assay results taken from PubChem BioAssay (EPA / NIEHS).
# The source made the active and inactive calls. How the source made its calls: active means hit-call score of the fitted dose curve at least 0.9, where 1 is the maximum; inactive means score below 0.9.
# Tests used:
# Conditions in all cases: mRNA level, 48 h; actives raise or lower the signal
# CYP4A11 (gene 1579) = assay: LTEA_HepaRG_CYP4A11: Life Technologies and Expression Analysis (LTEA) Assay for CYP4A11 using HepaRG (AID 2283486)
# In short: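 Differentiated HepaRG cells, 48 h after plating, exposed in duplicate for 48 h to 8 half-log concentrations up to 100 uM in 0.5% DMSO in serum-free induction medium. CYP4A11 mRNA measured by TaqMan qRT-PCR, normalized to ACTB, GAPDH and POLR2A.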
# [1] = read-out: Cytochrome P450 3A4 (Homo sapiens) (UniProt P08684); assay: LTEA_HepaRG_CYP3A4: Life Technologies and Expression Analysis (LTEA) Assay for CYP3A4 using HepaRG (AID 2283487)
# In short: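 Differentiated HepaRG cells, plated 48 h, then dosed 48 h in serum-free induction medium with 0.5% DMSO, 8 half-log concentrations up to 100 uM, duplicate. CYP3A4 mRNA by qRT-PCR, normalized to ACTB/GAPDH/POLR2A; bidirectional fit versus DMSO.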
# [2] = read-out: DNA damage-inducible transcript 3 (DDIT3), DDIT3 (gene 1649); assay: LTEA_HepaRG_DDIT3: Life Technologies and Expression Analysis (LTEA) Assay for DNA damage-inducible transcript 3 (DDIT3) using HepaRG (AID 2283488)
# In short: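 DDIT3 transcript was quantified by qRT-PCR with ACTB/GAPDH/POLR2A normalization after 48 h chemical treatment of differentiated HepaRG cells in 0.5% DMSO. Dosing was eight-point, half-log, top 100 uM, duplicate wells. Curves fitted bidirectionally versus DMSO.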
# [3] = read-out: Pro-epidermal growth factor (Homo sapiens) (UniProt P01133); assay: LTEA_HepaRG_EGF: Life Technologies and Expression Analysis (LTEA) Assay for Epidermal growth factor (EGF) using HepaRG (AID 2283489)
# In short: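 HepaRG cells (~100,000/well, 48 h pre-culture) exposed in duplicate for 48 h in serum-free induction medium to 8 half-log concentrations up to 100 uM in 0.5% DMSO. EGF mRNA by qRT-PCR, normalized to ACTB/GAPDH/POLR2A; bidirectional fit versus DMSO.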
# [4] = read-out: Early growth response protein 1 (EGR1) transcription factor, EGR1 (gene 1958); assay: LTEA_HepaRG_EGR1: Life Technologies and Expression Analysis (LTEA) Assay for Early growth response protein 1 (EGR1) transcription factor using HepaRG (AID 2283490)
# In short: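 EGR1 expression change in human HepaRG after 48 h chemical exposure, assessed by housekeeping-normalized qRT-PCR; concentration-response up to 100 uM, fitted in both directions against DMSO controls.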
# [5] = read-out: Ezrin (EZR), EZR (gene 7430); assay: LTEA_HepaRG_EZR: Life Technologies and Expression Analysis (LTEA) Assay for Ezrin (EZR) using HepaRG (AID 2283491)
# In short: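 EZR transcript levels came from Fluidigm qRT-PCR and were normalized to three housekeeping genes after 48 h chemical exposure of HepaRG cells. Dosing used an 8-point half-log series with a 100 uM top concentration in 0.5% DMSO, tested in duplicate; both directions were fitted versus vehicle.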
# CYP3A5 (gene 1577) = assay: LTEA_HepaRG_CYP3A5: Life Technologies and Expression Analysis (LTEA) Assay for CYP3A5 using HepaRG (AID 2283493)
# In short: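 mRNA levels were quantified by qRT-PCR on Fluidigm arrays and normalized to three housekeeping genes. Differentiated HepaRG cells received 48 h exposure (top 100 uM, half-log steps, 0.5% DMSO vehicle, duplicate); bidirectional fitting versus DMSO.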
# [6] = read-out: Fatty Acid-Binding Protein 1 (FABP1), FABP1 (gene 2168); assay: LTEA_HepaRG_FABP1: Life Technologies and Expression Analysis (LTEA) Assay for Fatty Acid-Binding Protein 1 (FABP1) using HepaRG (AID 2283494)
# In short: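 Values reflect bidirectional concentration-response fitting of FABP1 mRNA change against 0.5% DMSO controls. Human HepaRG cultures received eight half-log doses (top 100 uM) for 48 h; expression quantified by TaqMan qRT-PCR with housekeeping-gene normalization.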
# [7] = read-out: Cytochrome P450 4A22 (Homo sapiens) (UniProt Q5TCH4); assay: LTEA_HepaRG_CYP4A22: Life Technologies and Expression Analysis (LTEA) Assay for Cytochrome P450 4A22 (CYP4A22) using HepaRG (AID 2283495)
# In short: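 Differentiated HepaRG cells in serum-free induction medium exposed 48 h in duplicate to eight half-log concentrations up to 100 uM in 0.5% DMSO. CYP4A22 mRNA quantified by TaqMan qRT-PCR, normalized to ACTB, GAPDH and POLR2A; bidirectional fit versus DMSO.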
# [8] = read-out: Cytochrome P450 7A1 (Homo sapiens) (UniProt P22680); assay: LTEA_HepaRG_CYP7A1: Life Technologies and Expression Analysis (LTEA) Assay for Cytochrome P450 7A1 (CYP7A1) using HepaRG (AID 2283496)
# In short: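 HepaRG, 48 h exposure, 8-pt half-log series from 100 uM, 0.5% DMSO vehicle, duplicates. Readout: TaqMan qRT-PCR mRNA vs three housekeeping genes; bidirectional curve fit against DMSO baseline.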
# [9] = read-out: Glutathione S-Transferase (GSTA2), GSTA2 (gene 2939); assay: LTEA_HepaRG_GSTA2: Life Technologies and Expression Analysis (LTEA) Assay for Glutathione S-Transferase (GSTA2) using HepaRG (AID 2283497)
# In short: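 Oxidative-stress marker GSTA2 is quantified by TaqMan qRT-PCR in HepaRG cultures treated 48 h across an eight-point range to 100 uM. Expression is normalized to endogenous controls and compared with 0.5% DMSO vehicle.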
# [10] = read-out: Glutamate-cysteine ligase catalytic (GCLC), GCLC (gene 2729); assay: LTEA_HepaRG_GCLC: Life Technologies and Expression Analysis (LTEA) Assay for Glutamate-cysteine ligase catalytic (GCLC) using HepaRG (AID 2283498)
# In short: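 Oxidative-stress marker GCLC is measured as mRNA change in human HepaRG liver cells after 48 h chemical treatment in 0.5% DMSO, eight concentrations from 100 uM. Activity is fitted bidirectionally against vehicle.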
# [11] = read-out: growth arrest and DNA damage 45 (GADD45G), GADD45G (gene 10912); assay: LTEA_HepaRG_GADD45G: Life Technologies and Expression Analysis (LTEA) Assay for growth arrest and DNA damage 45 (GADD45G) using HepaRG (AID 2283499)
# In short: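 Differentiated human HepaRG cells, 48 h post-plating, exposed 48 h in serum-free induction medium to 8 half-log concentrations (top 100 uM, 0.5% DMSO) in duplicate. GADD45G mRNA measured by Fluidigm TaqMan qRT-PCR, normalized to ACTB, GAPDH, POLR2A; bidirectional fit versus DMSO.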
# [12] = read-out: Glutathione S-transferase M3 (GSTM3), GSTM3 (gene 2947); assay: LTEA_HepaRG_GSTM3: Life Technologies and Expression Analysis (LTEA) Assay for Glutathione S-transferase M3 (GSTM3) using HepaRG (AID 2283501)
# In short: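 Differentiated human HepaRG cells were exposed in duplicate for 48 h in serum-free induction medium, 8 points from 100 uM top in half-log steps, 0.5% DMSO. GSTM3 mRNA was measured by TaqMan qRT-PCR, normalized to ACTB, GAPDH and POLR2A; bidirectional fit versus DMSO.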
# [13] = read-out: Heat shock 70 kDa protein 1 (HSPA1A), gene 3303; assay: LTEA_HepaRG_HSPA1A: Life Technologies and Expression Analysis (LTEA) Assay for Heat shock 70 kDa protein 1 (HSPA1A) using HepaRG (AID 2283502)
# In short: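 HSPA1A expression measured by qRT-PCR with ACTB/GAPDH/POLR2A normalization; curves fitted in both directions relative to DMSO vehicle. Exposure: 48 h in HepaRG cells, duplicate 8-point half-log series from 100 uM, 0.5% DMSO, serum-free induction medium.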
# [14] = read-out: Hypoxia-inducible factor 1-alpha (Homo sapiens) (UniProt Q16665); assay: LTEA_HepaRG_HIF1A: Life Technologies and Expression Analysis (LTEA) Assay for Hypoxia-inducible factor 1 (HIF1A) Trancription factor using HepaRG (AID 2283503)
# In short: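 HIF1A transcript level read by qRT-PCR (ACTB, GAPDH, POLR2A normalization) after 48 h chemical exposure of HepaRG cultures. Eight half-log concentrations, top 100 uM, 0.5% DMSO vehicle, duplicates; bidirectional curve fit against DMSO baseline.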
# [15] = read-out: 3-Hydroxy-3-Methylglutaryl-CoA Synthase 2 (HMGCS2), HMGCS2 (gene 3158); assay: LTEA_HepaRG_HMGCS2: Life Technologies and Expression Analysis (LTEA) Assay for 3-Hydroxy-3-Methylglutaryl-CoA Synthase 2 (HMGCS2) using HepaRG (AID 2283504)
# In short: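 Human HepaRG cells in serum-free induction medium were exposed in duplicate for 48 h to 8-point half-log series from 100 uM top in 0.5% DMSO. HMGCS2 mRNA measured by TaqMan qRT-PCR, normalised to ACTB, GAPDH, POLR2A; bidirectional fit versus DMSO.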
# HGF (gene 3082) = assay: LTEA_HepaRG_HGF: Life Technologies and Expression Analysis (LTEA) Assay for Hepatocyte Growth Facto (HGF) using HepaRG (AID 2283505)
# In short: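 Differentiated HepaRG cells in serum-free induction medium exposed 48 h in duplicate, 8 half-log concentrations from 100 uM in 0.5% DMSO. HGF mRNA by qRT-PCR, normalised to ACTB, GAPDH, POLR2A; bidirectional fitting.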
# [16] = read-out: Cytochrome P450 3A7 (Homo sapiens) (UniProt P24462); assay: LTEA_HepaRG_CYP3A7: Life Technologies and Expression Analysis (LTEA) Assay for CYP3A7 using HepaRG (AID 2283492)
# In short: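 Differentiated HepaRG cells in serum-free induction medium exposed 48 h in duplicate to 8-point half-log series from 100 uM top in 0.5% DMSO. CYP3A7 mRNA by qRT-PCR, normalized to ACTB/GAPDH/POLR2A, bidirectional fit versus DMSO.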
# [17] = read-out: Glutamate-cysteine ligase regulatory (GCLM), GCLM (gene 2730); assay: LTEA_HepaRG_GCLM: Life Technologies and Expression Analysis (LTEA) Assay for Glutamate-cysteine ligase regulatory (GCLM) using HepaRG (AID 2283500)
# In short: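 GCLM expression quantified by qRT-PCR, normalized to three housekeeping genes, after 48 h chemical treatment of HepaRG cells in duplicate at 8 concentrations (top 100 uM, half-log steps, 0.5% DMSO). Changes fitted both directions against vehicle.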
# Cytochrome P450 3A4 (Homo sapiens), sequence (P08684 whole entry, looked up): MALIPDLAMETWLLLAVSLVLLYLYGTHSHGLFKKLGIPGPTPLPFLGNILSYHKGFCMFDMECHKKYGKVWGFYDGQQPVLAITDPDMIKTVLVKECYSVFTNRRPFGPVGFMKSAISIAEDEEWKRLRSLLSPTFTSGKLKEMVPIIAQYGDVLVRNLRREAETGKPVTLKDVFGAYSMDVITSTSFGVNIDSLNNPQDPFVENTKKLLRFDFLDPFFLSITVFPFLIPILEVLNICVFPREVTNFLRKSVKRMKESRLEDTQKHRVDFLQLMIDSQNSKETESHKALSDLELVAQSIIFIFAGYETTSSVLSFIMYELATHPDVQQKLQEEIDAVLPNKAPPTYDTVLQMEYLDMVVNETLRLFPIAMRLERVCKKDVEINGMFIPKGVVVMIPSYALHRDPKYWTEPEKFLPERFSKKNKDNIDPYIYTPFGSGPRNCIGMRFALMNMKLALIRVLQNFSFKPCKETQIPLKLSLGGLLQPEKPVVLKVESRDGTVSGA
# Hypoxia-inducible factor 1-alpha (Homo sapiens), sequence (Q16665 whole entry, looked up): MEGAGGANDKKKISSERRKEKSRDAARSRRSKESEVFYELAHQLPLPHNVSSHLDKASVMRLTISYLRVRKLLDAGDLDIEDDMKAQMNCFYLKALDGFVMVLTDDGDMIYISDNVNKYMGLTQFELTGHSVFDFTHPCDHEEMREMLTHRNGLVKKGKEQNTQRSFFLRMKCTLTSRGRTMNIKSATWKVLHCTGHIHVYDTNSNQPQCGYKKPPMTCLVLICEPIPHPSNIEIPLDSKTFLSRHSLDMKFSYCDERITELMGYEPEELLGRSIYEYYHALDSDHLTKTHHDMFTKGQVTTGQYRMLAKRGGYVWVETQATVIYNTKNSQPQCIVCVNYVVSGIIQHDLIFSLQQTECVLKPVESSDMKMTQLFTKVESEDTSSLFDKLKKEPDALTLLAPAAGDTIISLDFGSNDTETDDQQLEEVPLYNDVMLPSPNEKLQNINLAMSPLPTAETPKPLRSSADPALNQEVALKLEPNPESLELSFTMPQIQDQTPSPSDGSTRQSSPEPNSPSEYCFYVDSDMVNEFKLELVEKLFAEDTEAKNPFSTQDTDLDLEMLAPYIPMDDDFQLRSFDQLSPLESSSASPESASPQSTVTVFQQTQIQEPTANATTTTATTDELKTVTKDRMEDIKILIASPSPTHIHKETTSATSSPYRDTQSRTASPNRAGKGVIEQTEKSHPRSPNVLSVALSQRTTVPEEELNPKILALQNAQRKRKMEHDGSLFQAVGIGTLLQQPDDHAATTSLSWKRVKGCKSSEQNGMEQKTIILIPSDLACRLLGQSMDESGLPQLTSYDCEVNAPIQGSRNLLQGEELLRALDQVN
# Cytochrome P450 3A7 (Homo sapiens), sequence (P24462 whole entry, looked up): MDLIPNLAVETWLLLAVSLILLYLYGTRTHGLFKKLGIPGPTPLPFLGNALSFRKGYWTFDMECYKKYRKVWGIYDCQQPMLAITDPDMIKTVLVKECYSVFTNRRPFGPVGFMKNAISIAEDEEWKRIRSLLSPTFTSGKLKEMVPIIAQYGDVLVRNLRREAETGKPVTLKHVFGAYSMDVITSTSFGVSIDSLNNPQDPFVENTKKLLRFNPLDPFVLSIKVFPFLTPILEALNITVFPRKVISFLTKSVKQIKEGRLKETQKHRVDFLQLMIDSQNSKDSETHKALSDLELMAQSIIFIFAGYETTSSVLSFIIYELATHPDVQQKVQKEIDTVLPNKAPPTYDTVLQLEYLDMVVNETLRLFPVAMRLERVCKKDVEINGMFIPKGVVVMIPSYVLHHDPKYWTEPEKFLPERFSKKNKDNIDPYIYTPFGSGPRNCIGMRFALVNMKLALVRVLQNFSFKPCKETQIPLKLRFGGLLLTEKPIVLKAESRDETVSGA
compound,measurement,setting,value
Cc1cccc(C)c1N,outcome,CYP4A11 (gene 1579),inactive
same,outcome,[1],inactive
same,outcome,[2],inactive
same,outcome,[3],inactive
same,outcome,[4],inactive
same,AC50,[5],364 nM (active)
same,outcome,CYP3A5 (gene 1577),inactive
same,outcome,[6],inactive
same,outcome,[7],inactive
same,outcome,[8],inactive
same,outcome,[9],inactive
same,outcome,[10],inactive
same,outcome,[11],inactive
same,outcome,[12],inactive
same,outcome,[13],inactive
same,outcome,[14],inactive
same,outcome,[15],inactive
same,outcome,HGF (gene 3082),inactive
Cc1ccc(O)c(C)c1,outcome,CYP4A11 (gene 1579),inactive
same,outcome,[1],inactive
same,outcome,[2],inactive
same,outcome,[3],inactive
same,outcome,[4],inactive
same,outcome,[5],inactive
same,outcome,[16],inactive
same,outcome,CYP3A5 (gene 1577),inactive
same,outcome,[6],inactive
same,outcome,[7],inactive
same,outcome,[8],inactive
same,outcome,[9],inactive
same,outcome,[10],inactive
same,outcome,[11],inactive
same,outcome,[17],inactive
same,outcome,[12],inactive
same,outcome,[13],inactive
same,outcome,[14],inactive
same,outcome,[15],inactive
same,outcome,HGF (gene 3082),inactive
